From ChEMBL document CHEMBL1961873, “Compounds: GSK PKIS; Assays: Nanosyn kinase panel” (2012) come the findings set out here.

Assay [1] concerns the target Protein kinase C gamma type (Homo sapiens) (UniProt P05129). As to conditions: at 1 µM.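 Note: each value is an averaged percent inhibition of the enzyme.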
Assay [2] deals with T1, Protein kinase C iota type (Homo sapiens) (UniProt P41743).
T1 sequence (whole entry): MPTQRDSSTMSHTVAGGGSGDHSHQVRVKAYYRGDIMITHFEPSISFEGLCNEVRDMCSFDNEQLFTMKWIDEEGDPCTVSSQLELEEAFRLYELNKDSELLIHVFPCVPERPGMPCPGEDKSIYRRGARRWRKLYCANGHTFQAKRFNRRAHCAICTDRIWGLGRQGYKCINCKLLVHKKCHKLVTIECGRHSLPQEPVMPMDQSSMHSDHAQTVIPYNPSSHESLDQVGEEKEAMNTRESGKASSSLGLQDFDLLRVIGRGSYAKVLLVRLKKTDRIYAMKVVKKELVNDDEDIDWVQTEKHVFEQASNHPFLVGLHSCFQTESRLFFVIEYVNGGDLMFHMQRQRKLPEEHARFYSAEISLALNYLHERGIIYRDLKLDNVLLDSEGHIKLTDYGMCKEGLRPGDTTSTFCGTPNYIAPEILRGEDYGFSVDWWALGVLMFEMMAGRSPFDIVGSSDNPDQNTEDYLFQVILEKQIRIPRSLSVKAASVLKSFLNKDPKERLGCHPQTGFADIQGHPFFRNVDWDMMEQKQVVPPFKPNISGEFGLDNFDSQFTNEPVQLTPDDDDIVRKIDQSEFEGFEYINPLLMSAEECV
As to conditions: at 0.1 µM.

In assay [3] the target is T1, Protein kinase C iota type (Homo sapiens). The settings on record: at 1 µM.
For assay [4], the target named is Protein kinase C theta type (Homo sapiens) (UniProt Q04759). The settings on record: at 0.1 µM.
Chain of Protein kinase C theta type (Homo sapiens) (Q04759 whole entry, looked up): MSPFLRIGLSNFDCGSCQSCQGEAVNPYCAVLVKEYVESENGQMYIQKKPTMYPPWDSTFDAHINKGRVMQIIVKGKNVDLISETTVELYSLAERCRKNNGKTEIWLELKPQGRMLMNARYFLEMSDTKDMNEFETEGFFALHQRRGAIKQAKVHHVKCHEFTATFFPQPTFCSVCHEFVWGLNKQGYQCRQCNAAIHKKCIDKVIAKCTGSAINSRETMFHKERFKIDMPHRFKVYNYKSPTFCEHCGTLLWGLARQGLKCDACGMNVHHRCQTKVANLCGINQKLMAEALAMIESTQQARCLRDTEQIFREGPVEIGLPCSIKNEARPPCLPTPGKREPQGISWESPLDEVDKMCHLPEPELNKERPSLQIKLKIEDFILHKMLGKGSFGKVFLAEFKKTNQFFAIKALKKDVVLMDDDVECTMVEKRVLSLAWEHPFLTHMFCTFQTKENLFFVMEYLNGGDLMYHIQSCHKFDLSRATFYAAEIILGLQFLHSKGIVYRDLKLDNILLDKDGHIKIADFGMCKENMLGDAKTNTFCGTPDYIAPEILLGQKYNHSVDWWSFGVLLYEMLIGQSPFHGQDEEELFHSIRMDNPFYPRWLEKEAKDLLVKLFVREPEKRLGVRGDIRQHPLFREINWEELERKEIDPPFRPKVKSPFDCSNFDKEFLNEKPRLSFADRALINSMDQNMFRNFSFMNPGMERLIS
The target is the same in assay [5]. The settings on record: at 1 µM.
Assay [6] deals with Protein kinase C beta type (Homo sapiens) (UniProt P05771). The settings on record: at 0.1 µM.
Chain of Protein kinase C beta type (Homo sapiens) (P05771 2-671 limits assumed): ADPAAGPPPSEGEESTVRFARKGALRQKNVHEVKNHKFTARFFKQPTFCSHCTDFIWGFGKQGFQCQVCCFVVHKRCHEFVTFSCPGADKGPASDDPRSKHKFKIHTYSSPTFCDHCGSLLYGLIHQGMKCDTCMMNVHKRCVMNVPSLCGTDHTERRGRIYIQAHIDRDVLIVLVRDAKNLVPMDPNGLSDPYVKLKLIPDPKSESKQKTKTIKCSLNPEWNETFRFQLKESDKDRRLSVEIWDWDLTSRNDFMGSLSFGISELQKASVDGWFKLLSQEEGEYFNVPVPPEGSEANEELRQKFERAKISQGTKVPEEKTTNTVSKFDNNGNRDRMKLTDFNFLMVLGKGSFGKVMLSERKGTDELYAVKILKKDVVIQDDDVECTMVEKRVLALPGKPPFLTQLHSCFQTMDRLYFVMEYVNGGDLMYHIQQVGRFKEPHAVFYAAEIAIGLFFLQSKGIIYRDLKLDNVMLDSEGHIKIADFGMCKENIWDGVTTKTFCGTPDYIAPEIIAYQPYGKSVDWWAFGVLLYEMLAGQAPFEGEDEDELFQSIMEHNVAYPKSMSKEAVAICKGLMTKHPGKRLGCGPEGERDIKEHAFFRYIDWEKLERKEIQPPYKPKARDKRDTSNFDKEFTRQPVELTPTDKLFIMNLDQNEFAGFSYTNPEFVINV
For assay [7] the target is unchanged. As to conditions: at 1 µM.
Assay [8] has as its target T2, Serine/threonine-protein kinase D1 (Homo sapiens) (UniProt Q15139).
T2 sequence (whole entry): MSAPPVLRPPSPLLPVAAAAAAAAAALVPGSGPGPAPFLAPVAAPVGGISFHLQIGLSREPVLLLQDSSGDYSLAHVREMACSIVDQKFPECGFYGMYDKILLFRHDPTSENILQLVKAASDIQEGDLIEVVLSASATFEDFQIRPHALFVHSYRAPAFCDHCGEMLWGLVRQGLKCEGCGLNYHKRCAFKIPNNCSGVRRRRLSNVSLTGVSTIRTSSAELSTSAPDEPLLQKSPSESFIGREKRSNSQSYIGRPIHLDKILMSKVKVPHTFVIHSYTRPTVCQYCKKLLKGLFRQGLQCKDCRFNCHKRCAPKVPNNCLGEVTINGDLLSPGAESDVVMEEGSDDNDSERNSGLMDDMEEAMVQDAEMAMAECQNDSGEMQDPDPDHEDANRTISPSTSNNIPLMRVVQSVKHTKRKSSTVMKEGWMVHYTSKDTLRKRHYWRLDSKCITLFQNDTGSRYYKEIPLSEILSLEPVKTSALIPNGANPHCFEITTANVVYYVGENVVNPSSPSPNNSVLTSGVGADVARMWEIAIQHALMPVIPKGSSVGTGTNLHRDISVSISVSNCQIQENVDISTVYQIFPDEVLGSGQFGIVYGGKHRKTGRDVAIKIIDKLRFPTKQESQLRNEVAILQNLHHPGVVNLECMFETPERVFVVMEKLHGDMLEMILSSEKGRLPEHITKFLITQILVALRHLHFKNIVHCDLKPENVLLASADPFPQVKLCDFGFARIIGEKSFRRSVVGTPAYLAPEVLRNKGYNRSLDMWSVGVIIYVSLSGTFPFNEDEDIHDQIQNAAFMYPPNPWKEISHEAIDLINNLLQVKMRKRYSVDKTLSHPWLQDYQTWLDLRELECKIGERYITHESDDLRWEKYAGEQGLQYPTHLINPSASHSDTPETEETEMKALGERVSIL
The settings on record: at 0.1 µM.

The target in assay [9] is T2, Serine/threonine-protein kinase D1 (Homo sapiens). As to conditions: at 1 µM.
In assay [10] the target is T3, Serine/threonine-protein kinase D2 (Homo sapiens) (UniProt Q9BZL6).
T3 sequence (whole entry): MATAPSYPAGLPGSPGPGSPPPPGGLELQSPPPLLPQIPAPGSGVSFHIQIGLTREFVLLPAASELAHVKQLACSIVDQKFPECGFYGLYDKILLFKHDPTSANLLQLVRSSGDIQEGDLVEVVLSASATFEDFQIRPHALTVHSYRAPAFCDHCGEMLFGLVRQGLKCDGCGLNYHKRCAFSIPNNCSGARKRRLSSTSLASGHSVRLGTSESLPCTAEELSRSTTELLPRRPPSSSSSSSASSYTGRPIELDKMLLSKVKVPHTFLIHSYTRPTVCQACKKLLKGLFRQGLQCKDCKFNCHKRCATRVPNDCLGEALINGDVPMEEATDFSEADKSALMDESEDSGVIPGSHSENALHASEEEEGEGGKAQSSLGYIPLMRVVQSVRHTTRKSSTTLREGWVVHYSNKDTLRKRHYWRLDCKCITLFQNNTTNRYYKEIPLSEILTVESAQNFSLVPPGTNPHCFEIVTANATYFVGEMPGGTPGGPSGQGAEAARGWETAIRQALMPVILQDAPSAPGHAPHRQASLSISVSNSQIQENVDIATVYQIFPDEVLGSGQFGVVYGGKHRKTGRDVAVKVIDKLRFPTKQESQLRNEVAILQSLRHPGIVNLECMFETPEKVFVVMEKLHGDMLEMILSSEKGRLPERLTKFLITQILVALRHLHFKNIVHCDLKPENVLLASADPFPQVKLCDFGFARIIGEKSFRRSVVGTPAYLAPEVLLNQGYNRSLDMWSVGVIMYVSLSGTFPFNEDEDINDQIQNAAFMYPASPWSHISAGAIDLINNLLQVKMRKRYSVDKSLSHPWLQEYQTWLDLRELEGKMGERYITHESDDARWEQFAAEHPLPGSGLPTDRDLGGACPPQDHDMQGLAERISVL
The settings on record: at 0.1 µM.

Assay [11] deals with T3, Serine/threonine-protein kinase D2 (Homo sapiens). The settings on record: at 1 µM.
Assay [12] deals with T4, Serine/threonine-protein kinase D3 (Homo sapiens) (UniProt O94806).
T4 sequence (whole entry): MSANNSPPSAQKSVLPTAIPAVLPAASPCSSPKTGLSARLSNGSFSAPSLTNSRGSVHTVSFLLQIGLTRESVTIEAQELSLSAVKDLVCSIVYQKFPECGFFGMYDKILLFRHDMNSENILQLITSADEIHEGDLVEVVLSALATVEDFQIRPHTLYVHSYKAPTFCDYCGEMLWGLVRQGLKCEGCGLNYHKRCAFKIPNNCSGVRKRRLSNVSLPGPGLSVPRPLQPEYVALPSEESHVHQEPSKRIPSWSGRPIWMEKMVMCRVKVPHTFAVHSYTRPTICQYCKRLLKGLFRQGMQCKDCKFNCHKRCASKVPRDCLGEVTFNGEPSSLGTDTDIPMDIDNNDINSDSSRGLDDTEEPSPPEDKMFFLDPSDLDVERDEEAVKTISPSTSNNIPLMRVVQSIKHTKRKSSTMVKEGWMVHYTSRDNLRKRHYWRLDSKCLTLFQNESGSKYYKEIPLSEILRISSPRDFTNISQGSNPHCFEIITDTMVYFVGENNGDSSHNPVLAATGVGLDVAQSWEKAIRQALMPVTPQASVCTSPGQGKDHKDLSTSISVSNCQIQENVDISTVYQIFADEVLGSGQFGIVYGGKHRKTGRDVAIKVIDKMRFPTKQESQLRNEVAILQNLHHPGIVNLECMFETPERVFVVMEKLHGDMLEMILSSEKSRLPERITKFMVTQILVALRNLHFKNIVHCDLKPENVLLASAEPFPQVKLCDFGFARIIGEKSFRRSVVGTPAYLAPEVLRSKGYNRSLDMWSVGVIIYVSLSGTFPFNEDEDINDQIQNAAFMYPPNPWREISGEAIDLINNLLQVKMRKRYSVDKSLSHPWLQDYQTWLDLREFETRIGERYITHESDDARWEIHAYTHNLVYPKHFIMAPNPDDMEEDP
As to conditions: at 0.1 µM.

Assay [13] concerns the target T4, Serine/threonine-protein kinase D3 (Homo sapiens). The settings on record: at 1 µM.
Assay [14] has as its target T5, cGMP-dependent protein kinase 1 (Homo sapiens) (UniProt Q13976).
T5 sequence (whole entry): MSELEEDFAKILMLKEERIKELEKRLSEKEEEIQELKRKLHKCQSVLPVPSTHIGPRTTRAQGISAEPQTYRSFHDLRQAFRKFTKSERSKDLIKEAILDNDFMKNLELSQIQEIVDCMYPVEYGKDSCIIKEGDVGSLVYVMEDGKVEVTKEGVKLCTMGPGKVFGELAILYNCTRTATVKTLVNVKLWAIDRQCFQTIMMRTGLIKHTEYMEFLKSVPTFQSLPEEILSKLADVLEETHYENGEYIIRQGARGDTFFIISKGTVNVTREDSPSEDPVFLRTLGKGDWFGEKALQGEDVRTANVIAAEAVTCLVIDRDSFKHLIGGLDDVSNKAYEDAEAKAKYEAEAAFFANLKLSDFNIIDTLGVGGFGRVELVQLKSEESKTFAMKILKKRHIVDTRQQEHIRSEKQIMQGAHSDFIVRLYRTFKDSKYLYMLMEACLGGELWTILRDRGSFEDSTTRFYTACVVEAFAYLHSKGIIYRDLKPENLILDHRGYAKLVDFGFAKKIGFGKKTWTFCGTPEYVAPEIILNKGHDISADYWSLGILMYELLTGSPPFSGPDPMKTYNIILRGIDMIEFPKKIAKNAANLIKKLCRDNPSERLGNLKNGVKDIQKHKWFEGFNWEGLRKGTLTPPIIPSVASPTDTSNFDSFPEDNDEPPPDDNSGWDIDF
As to conditions: at 0.1 µM.

In assay [15] the target is T5, cGMP-dependent protein kinase 1 (Homo sapiens). As to conditions: at 1 µM.
Assay [16] has as its target T6, cGMP-dependent protein kinase 2 (Homo sapiens) (UniProt Q13237).
T6 sequence (whole entry): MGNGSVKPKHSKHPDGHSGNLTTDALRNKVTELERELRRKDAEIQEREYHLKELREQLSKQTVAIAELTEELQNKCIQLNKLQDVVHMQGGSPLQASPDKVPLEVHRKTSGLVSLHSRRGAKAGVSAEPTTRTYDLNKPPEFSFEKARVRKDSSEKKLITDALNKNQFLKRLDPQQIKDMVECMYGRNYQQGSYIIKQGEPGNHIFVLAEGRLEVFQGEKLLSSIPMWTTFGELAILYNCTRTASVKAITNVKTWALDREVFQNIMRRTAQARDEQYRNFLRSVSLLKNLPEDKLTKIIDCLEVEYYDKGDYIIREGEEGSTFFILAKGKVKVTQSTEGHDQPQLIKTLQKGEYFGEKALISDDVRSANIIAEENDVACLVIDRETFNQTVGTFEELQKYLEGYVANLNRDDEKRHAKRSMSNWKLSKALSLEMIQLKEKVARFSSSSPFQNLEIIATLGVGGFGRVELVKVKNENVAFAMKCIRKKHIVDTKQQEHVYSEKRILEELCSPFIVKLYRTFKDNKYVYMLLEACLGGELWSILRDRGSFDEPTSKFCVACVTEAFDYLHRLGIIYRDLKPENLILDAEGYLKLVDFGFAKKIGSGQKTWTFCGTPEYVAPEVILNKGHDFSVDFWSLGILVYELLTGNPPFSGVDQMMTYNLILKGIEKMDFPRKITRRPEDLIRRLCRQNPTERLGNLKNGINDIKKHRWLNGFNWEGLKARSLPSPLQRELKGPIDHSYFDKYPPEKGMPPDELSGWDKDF
As to conditions: at 0.1 µM.

Assay [17] addresses T6, cGMP-dependent protein kinase 2 (Homo sapiens). As to conditions: at 1 µM.
Assay [18] deals with T7, cAMP-dependent protein kinase catalytic subunit PRKX (Homo sapiens) (UniProt P51817).
T7 sequence (whole entry): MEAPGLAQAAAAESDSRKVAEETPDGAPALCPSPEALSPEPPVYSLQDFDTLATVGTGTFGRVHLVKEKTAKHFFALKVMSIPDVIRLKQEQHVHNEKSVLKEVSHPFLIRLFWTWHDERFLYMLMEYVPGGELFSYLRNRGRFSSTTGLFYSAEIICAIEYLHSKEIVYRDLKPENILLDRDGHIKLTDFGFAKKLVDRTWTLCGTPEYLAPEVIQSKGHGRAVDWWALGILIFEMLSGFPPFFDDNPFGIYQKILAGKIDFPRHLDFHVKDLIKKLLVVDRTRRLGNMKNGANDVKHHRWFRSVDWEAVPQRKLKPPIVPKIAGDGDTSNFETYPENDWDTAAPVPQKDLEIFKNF
The settings on record: at 0.1 µM.

Assay [19] concerns the target T7, cAMP-dependent protein kinase catalytic subunit PRKX (Homo sapiens). As to conditions: at 1 µM.
Assay [20] deals with Rho-associated protein kinase 1 (Homo sapiens) (UniProt Q13464). As to conditions: at 0.1 µM.
Chain of Rho-associated protein kinase 1 (Homo sapiens) (Q13464 2-1354 limits assumed): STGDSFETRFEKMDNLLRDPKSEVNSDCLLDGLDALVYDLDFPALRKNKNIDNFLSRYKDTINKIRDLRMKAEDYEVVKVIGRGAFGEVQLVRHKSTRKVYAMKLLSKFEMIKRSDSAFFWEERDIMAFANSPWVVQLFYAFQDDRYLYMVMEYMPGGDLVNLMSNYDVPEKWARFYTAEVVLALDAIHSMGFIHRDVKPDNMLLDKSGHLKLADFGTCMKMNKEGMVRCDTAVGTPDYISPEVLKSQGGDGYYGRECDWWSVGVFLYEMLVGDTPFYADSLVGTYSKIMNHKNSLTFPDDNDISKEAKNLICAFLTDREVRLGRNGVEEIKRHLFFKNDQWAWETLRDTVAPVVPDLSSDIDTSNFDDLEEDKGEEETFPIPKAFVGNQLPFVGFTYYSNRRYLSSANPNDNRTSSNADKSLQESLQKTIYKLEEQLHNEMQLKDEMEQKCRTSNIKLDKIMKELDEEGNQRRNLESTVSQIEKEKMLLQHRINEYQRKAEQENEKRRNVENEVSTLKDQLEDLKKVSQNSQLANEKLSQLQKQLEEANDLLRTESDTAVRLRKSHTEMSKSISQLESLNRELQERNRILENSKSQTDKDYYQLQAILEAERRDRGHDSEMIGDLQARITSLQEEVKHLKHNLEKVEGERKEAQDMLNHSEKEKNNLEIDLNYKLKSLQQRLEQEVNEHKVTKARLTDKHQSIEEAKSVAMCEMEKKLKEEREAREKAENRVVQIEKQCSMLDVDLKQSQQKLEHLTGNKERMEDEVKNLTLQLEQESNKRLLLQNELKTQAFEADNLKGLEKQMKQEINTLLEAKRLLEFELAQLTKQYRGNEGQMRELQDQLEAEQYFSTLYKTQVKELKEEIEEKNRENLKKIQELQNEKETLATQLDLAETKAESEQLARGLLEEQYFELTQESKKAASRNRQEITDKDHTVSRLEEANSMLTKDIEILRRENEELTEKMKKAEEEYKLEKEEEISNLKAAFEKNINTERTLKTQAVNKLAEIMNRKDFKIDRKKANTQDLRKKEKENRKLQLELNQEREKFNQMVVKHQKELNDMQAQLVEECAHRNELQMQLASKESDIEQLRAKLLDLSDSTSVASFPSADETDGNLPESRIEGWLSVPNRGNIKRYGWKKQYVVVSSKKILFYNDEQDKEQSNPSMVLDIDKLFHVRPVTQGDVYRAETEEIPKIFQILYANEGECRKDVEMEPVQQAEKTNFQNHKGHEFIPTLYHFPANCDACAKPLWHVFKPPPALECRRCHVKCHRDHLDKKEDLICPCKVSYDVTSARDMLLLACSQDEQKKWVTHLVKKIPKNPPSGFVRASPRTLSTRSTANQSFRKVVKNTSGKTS

Each structure is given as a SMILES string.

Regarding `c1ccc(-c2n[nH]cc2-c2ccnc(-c3ccc(OCCN4CCOCC4)cc3)c2)nc1`, the inhibition in assay [1] was 4%; in assay [2] it was 3.68%; in [3], 4.56%; in [4], 0.5%; in assay [5], -0.12%; in assay [6], 3.96%. The inhibition in assay [7] came to 3.92%; in assay [8] it was 10.3%; in assay [9], 66.3%; in assay [10], 16.2%; in [11], 80.7%; in assay [12] it was 5.97%. In addition, the inhibition in [13] is 57.5%; in [14] it was 3.53%; in assay [15], 4.78%; in assay [16], 4.17%; in [17], 3.32%; in [18], 4.09%. Also, the inhibition was 2.55% in [19] and 1.08% in [20].

A word on the inhibition: it is the relative decrease from the control value, in per cent.
